# CD40 NFkB inh = CD40 pathway inhibition in BL2 cells | hit rate 0.94% among 83,000 | BL2 NF-kB luciferase reporter, CD40L-induced, 4 h | AID 1053188 | inhibition, % at 10 µM;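 active = mean inhibition of at least 50% with a set share of replicates also reaching that level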;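 note: 0% = neutral control wells and 100% = IKK inhibitor VII at 50 µM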
# The depositor's hits bear a star; [ ] = remark or other dose. Only a selection was taken, and hits are over-represented in it overall.
SMILES,CD40 NFkB inh
C[n+]1c(-c2ccccc2)cc2c(=Cc3ccccc3)c3ccccc3n21,93*
N#C[C@@H]1[C@H](c2ccc(C#Cc3ccccc3F)cc2)[C@H](CO)N1C(=O)C1CC1,35[25 µM]
CCOCCCNC(=O)/C(C#N)=C/c1ccc(Cl)c([N+](=O)[O-])c1,73*
Cc1cc(-c2nc3ccccc3o2)c2ccccc2n1,-29
C[C@H](CO)N1C[C@H](C)[C@H](CN(C)C(=O)NC2CCCCC2)Oc2c(NS(=O)(=O)c3ccc(F)cc3)cccc2C1=O,-13[25 µM]
N#C[C@H]1[C@H](c2ccccc2-c2ccccc2F)[C@H](CO)N1C(=O)C1CCC1,12[25 µM]
COc1ccc(-c2cc(C(=O)N3CC(C)CC(C)C3)c3ccccc3n2)cc1 (centres undefined),-13
CC(=NNC(=S)N1CCN(C2CCCCCC2)CC1)c1ccccn1,51*
C[C@H](CO)N1C[C@H](C)[C@@H](CN(C)Cc2ccc(C(=O)O)cc2)Oc2ccc(NS(=O)(=O)c3cccs3)cc2C1=O,0[25 µM]
CC(=O)N(C)C[C@@H]1Oc2ccccc2C(=O)N(C)C[C@H]1C,11
O=C(CN1C(=O)c2ccccc2S1(=O)=O)Nc1ncccn1,7
CO[C@H]1CN(C)C(=O)c2cc(NC(=O)Nc3ccccc3F)ccc2OC[C@H](C)NC[C@H]1C,-2
CCCC#Cc1ccc([C@H]2[C@@H](CO)N(C(C)=O)[C@@H]2CNC(=O)C2CCCC2)cc1,1
C[C@H](CO)N1C[C@H](C)[C@H](CN(C)C(=O)Nc2cccc(C(F)(F)F)c2)OCc2ccccc2-c2c(n(C)c3ccccc23)C1=O,37[25 µM]
c1ccc(-c2nccc(-c3ccc4c(c3)OCO4)n2)cc1,-88
Cn1cnc(CCNC(=O)C[C@@H]2CC[C@@H]3[C@H](COC[C@H](O)CN3C(=O)Nc3ccc(C(F)(F)F)cc3)O2)c1,5[25 µM]
CCCCNC(=O)C1(C)CCN1C(=O)c1cc(-c2cccs2)oc1C (centres undefined),105*
CC(=O)Nc1ccc2c(c1)CC(=O)N(C)C[C@H](C)[C@@H](CN(C)S(C)(=O)=O)O2,-4
CC(=O)Nc1ccc2c(c1)C(=O)N(C)C[C@@H](C)[C@@H](CN(C)S(C)(=O)=O)O2,-6
C/C=C/c1ccc2c(c1)[C@@H]1[C@@H](CCN1S(=O)(=O)c1ccccc1OC)[C@H](CO)N2C,7[25 µM]
N#C[C@H]1[C@@H](c2ccccc2-c2ccc(F)cc2)[C@@H](CO)N1C(=O)NC1CCCC1,9
C[C@@H]1CN([C@H](C)CO)C(=O)c2cc(NS(=O)(=O)c3cccs3)ccc2O[C@@H](C)CCCCO[C@H]1CN(C)Cc1ccc(Cl)c(Cl)c1,56*[25 µM]
Cc1ccnc(Sc2ccc([N+](=O)[O-])cn2)n1,-15
CC(C)CCC(CCNCc1ccccn1)c1ccc2c(c1)OCO2 (centres undefined),15
COc1cc(/C=N/n2cnnc2)ccc1OC(=O)c1ccncc1,65*
SMILES,CD40 NFkB inh
O=C(C1CCOCC1)N1CC(=O)N2[C@H](CO)[C@H](c3ccc(C#CCc4ccccc4)cc3)[C@H]2C1,37[25 µM]
CCS(=O)(=O)N1CC(=O)N2[C@@H](CO)[C@H](c3ccc(C#CC4CCCCC4)cc3)[C@@H]2C1,3[25 µM]
COC(=O)CCS(=O)(=O)c1nc(-c2ccccc2)cc(C(F)(F)F)n1,95*
CC(=O)N(C)C[C@@H]1Oc2ccc(NC(=O)NC(C)C)cc2CC(=O)N(C)C[C@H]1C,4
O=C(Cc1ccncc1)NCC[C@@H]1CC[C@@H](NC(=O)C2CCCC2)[C@@H](CO)O1,5
COc1ccc(C(=O)N2C[C@H]3[C@@H](c4ccccc42)[C@@H](CO)N3C(=O)c2cccc(F)c2)cc1,-4
Cc1cc(NCCCn2ccnc2)n2ncc(-c3ccccc3)c2n1,88*
COc1ccc2c3c(n(C)c2c1)[C@@H](CO)N(C(=O)C1CCOCC1)CC31CN(C(=O)Nc2cccc(F)c2)C1,-6[25 µM]
COCC(=O)N1[C@H](C#N)[C@H](c2ccccc2-c2cccc(F)c2)[C@@H]1CO,-8[25 µM]
O=C(c1ccccn1)N1CC[C@H]2[C@H](CO)Nc3ccc(-c4ccc(F)cc4)cc3[C@H]21,-55[25 µM]
O=C(c1cccc(F)c1)N1CC[C@H]2[C@H](CO)Nc3ccc(-c4ccccc4)cc3[C@H]21,7
CCOC(=O)c1cn2nc(N3CCCCC3)ccc2n1,66*
COc1ccc(NC(=O)Nc2nc(C(N)CC(C)C)cs2)cc1 (centres undefined),2
C(=Cc1c[nH]c2ccccc12)c1nccc2ccccc12,62*
O=C(/C=C/c1ccccc1)Nc1cccc(C(=O)O)c1,82*
C[C@H]1CN(C)C(=O)Cc2cc(N)ccc2O[C@@H]1CN(C)S(C)(=O)=O,5
COc1ccc2c3c([nH]c2c1)[C@@H](CO)N(C(C)=O)CC31CCN(C(=O)Nc2ccc(F)cc2F)CC1,-4[25 µM]
CS(=O)(=O)N1[C@@H]2CN(CC(F)(F)F)C[C@H]1C2c1ccc(Br)cc1 (some centres undefined),6
CC(=O)Nc1ccc(C=CC=Cc2cccc([N+](=O)[O-])c2)cc1,-22
Cc1onc(-c2ccccc2Cl)c1-c1nc(-c2ccccn2)no1,6
Cc1ccccc1C(=O)N1CCC(C(=O)Nc2nc3ccc(F)cc3s2)CC1,56*
COc1ccc(-c2ccccc2[C@@H]2[C@@H](C#N)N(C(=O)C3CC3)[C@H]2CO)cc1,-9[25 µM]
CN1CCN(C(=O)C[C@@H]2CC[C@H]3[C@@H](COc4ccc(NC(=O)C5CCC5)cc4C(=O)N3C)O2)CC1,5
CN1c2ccc(Br)cc2[C@H]2[C@H](CCN2C(=O)C2CCCC2)[C@H]1CO,9
C[C@@H]1CN([C@@H](C)CO)C(=O)c2cc(N(C)C)ccc2O[C@@H](C)CCCCO[C@H]1CN(C)C(=O)c1ccncc1,2
SMILES,CD40 NFkB inh
N#CCC(=O)Nc1ccc(C(=O)OCC(=O)c2ccc3c(c2)OCO3)cc1,-63
C[C@@H]1CN([C@H](C)CO)C(=O)c2cc(NC(=O)CCC(F)(F)F)ccc2O[C@H]1CN(C)Cc1ccc(Oc2ccccc2)cc1,-4
CCS(=O)(=O)N1Cc2ccccc2CC1C(=O)Nc1nc2ccccc2[nH]1 (centres undefined),-83
CO[C@@H]1CN(C)C(=O)c2ccc(NC(=O)C3CCCC3)cc2OC[C@H](C)N(CC2CC2)C[C@H]1C,-4
CC(C)(C)[S@@](=O)N1Cc2cc(C(=O)NCCc3ccncc3)nc(-c3cccc(-c4ccncc4)c3)c2[C@H]1CCO,2
Cc1ccc(NC(=O)N2CCC(c3nc4c(nnn4Cc4cccc(Cl)c4)c(=O)[nH]3)CC2)cc1,42
Fc1ccc(-c2nnc(Cc3nnc(-c4ccc(F)cc4)o3)o2)cc1,5
COc1cccc(/C=N/NC(=O)CCn2nnc3ccccc32)c1,-14
CCS(=O)(=O)N(C)C1c2cc(C#N)ccc2OC(C)(C)C1O (centres undefined),1[25 µM]
CO[C@H](CN(C)Cc1cc(F)ccc1F)[C@H](C)CN([C@@H](C)CO)S(=O)(=O)c1ccc(F)cc1,5

# Bioassay records as filed in PubChem BioAssay.
